From PubChem
Abs 340nm: compounds absorbing at 340 nm | AID 708 | compound absorbance at 340 nm, fold over control | 65,000 tested, under 10 active | fold change at 10 µM;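 active = at 10 µM dose, initial 340 nm absorbance at least 2 fold that of control wells; inactive = change under 2 fold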;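 note: initial absorbance extrapolated from kinetic A340 decline of NADH oxidation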
Fluor 339 460: intrinsic fluorescence of library compounds, ex339/em460 – biochemical, MLSMR library, data from DPM-DC assay, artefact control, profiling panel. compound autofluorescence, ex339/em460 nm, NADH buffer; active compounds read high; 1 = no-compound wells, NADH background. fluorescence fold increase at 10 µM. actives 5.5% (n = 65,000). AID 709;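 active = at 10 µM, mean starting fluorescence two-fold or more over control wells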;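 note: signal is the first read of a kinetic run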
NADH coupling: inhibition of NAD/NADH coupling enzymes, library profiling; coupled PK/LDH NADH assays, four targets; IC50, µM (highest dose often 10 µM), without a hit: at the top dose inhibition; actives 0.02% (n = 65,000); AID 774;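 active = single-dose screening hits from any of four coupled enzyme assays that gave an IC50 when retested across doses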;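 note: the DPM-DC format reads NADH fluorescence rather than 340 nm absorbance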
Spn MK inh: S. pneumoniae mevalonate kinase inhibition; purified MK, PK/LDH-coupled NADH absorbance 340 nm; inhibition, % at 10 µM; actives 0.48% (n = 65,000);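 active = ranked among the strongest by inhibition in the single 10 µM screen, a fixed top-ranked set picked for dose follow-up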
Spn DPM-DC inh: S. pneumoniae DPM-DC inhibition; purified DPM-DC, PK/LDH coupled NADH fluorescence; calls only at 10 µM; actives 0.49% (n = 65,000); AID 556;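 active = the 320 compounds with the highest percent inhibition in the single-dose primary screen, excluding strongly autofluorescent ones, cut at about 32% in these data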;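 note: kinetic rate of NADH fluorescence loss reporting ADP formed by the decarboxylase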
Spn PMK inh: inhibitors of Streptococcus pneumoniae phosphomevalonate kinase. purified PMK, PK/LDH-coupled NADH absorbance 340 nm. inhibition, % at 10 µM. actives 0.49% (n = 65,000). AID 539;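 active = top-ranked compounds by inhibition in the single 10 µM screen, taking a fixed number of the strongest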;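 note: 0% = full reaction with DMSO carrier and 100% = background rate without enzyme reaction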
The depositor's hits bear a star; i = inactive; nt = no result given; + = active, no number. This is a sample that favours compounds with a hit; in the whole collection about 6.3% have one here.

SMILES	Abs 340nm	Fluor 339 460	NADH coupling	Spn MK inh	Spn DPM-DC inh	Spn PMK inh
N#Cc1c(C(F)(F)F)cc(-c2ccco2)nc1SCc1ccncc1	1.1	2.6*	18%	8	+	7
Cc1cccc(-c2nc(C#N)c(N3CCCCCC3)o2)c1	1.1	3.8*	7%	8	nt	6
CCc1ccccc1NC(=O)CN1C(=O)C2CCCN2c2ncc(Cl)cc21 (stereo not given)	1	1.1	4%	2	i	10
COc1cc(OC)c(C(=O)Nc2ncn[nH]2)cc1OC	1	1.2	3%	6	i	14
COc1cc(NC(=O)c2cc(CC(C)C)on2)c(OC)cc1Cl	1	1.1	7%	57*	i	2
COC(=O)N1CC(C)N(C(=O)OC)CC1C (stereo not given)	1	1.1	8%	10	i	10
CSc1nsc(SC)c1NC(=O)OCC1CCCO1 (stereo not given)	0.99	1.1	5%	4	i	11
CCOC(=O)c1sc(NC(=O)c2ccc(Cl)s2)cc1C	1.1	2.1*	4%	6	nt	1
COc1ccc2[nH]c(=O)c(CN(CCCN(C)C)C(=O)Nc3ccc(F)cc3)cc2c1	1.1	2.7*	6%	3	i	9
COc1cc(OC)cc(-n2nc(C(=O)NCCCN3CCOCC3)c3ccccc3c2=O)c1	1	1.2	0%	0	i	0
Cn1cc(SCC(=O)Nc2nc3ccccc3s2)c2ccccc21	1	1	5%	0	i	16
O=c1[nH]c2cc3c(cc2cc1CN(CC1CCCO1)S(=O)(=O)c1ccc(Cl)cc1)OCCO3 (stereo not given)	1.1	2.6*	7%	9	i	8
COc1ccc(C2C=C(c3ccccc3)Nc3ncnn32)cc1 (stereo not given)	1	3.4*	6%	7	nt	12
O=C(O)CCN1C(=O)c2ccc(NC(=O)c3cccs3)cc2C1=O	1.1	3.6*	10%	12	nt	8
CC(=O)c1cc2c(cc1NC(=O)c1cc(C)nn1-c1ccccc1)OCO2	1.1	2.2*	3%	3	nt	3
CCOc1ccccc1NC(=O)c1nc[nH]c1C(=O)Nc1ccccc1OCC	1.1	5.2*	10%	5	nt	15
O=C(c1cc2nc(-c3ccccc3)cc(-c3ccccc3)n2n1)N1CCN(C(=O)c2ccco2)CC1	1.1	3.7*	9%	9	nt	8
Cc1cccc(NC(=O)c2cc(-c3ccco3)nc3ccccc23)n1	1.1	4.9*	4%	1	nt	6
NC(=O)c1nn(-c2ccccc2)nc1N	1.1	3.9*	2%	0	nt	3
Cc1cc(NCCN2CCOCC2)n2nc(C)c(-c3ccccc3)c2n1	0.99	1.1	3%	7	i	10
CCOc1ccc(NC(=O)c2cccc3c2C(=O)N(Cc2cccnc2)C3)cc1	1	1.1	5%	12	i	4
Cc1ccc2[nH]c(=O)c(CN(CCCN3CCOCC3)C(=O)NC3CCCCC3)cc2c1	1	1.6	3%	5	i	5
O=C1OCc2cccc3cccc1c23	1.1	2.1*	17%	19	nt	15
O=C(Nc1cccc(NC(=O)c2ccc(Br)o2)n1)c1ccc(Br)o1	1.1	1.4	10%	0	i	20
Cc1cc(NC(=O)c2cnn3c(C(F)F)cc(-c4ccccc4)nc23)no1	1.1	1.2	1%	0	i	0
SMILES	Abs 340nm	Fluor 339 460	NADH coupling	Spn MK inh	Spn DPM-DC inh	Spn PMK inh
CN(Cc1ccccc1)c1nc2c(c(=O)[nH]c(=O)n2C)n1C	1	1	7%	10	i	12
CCCCCn1c(N2CCOCC2)nc2c1c(=O)n(CC(N)=O)c(=O)n2C	1.1	1.1	4%	6	i	7
O=C(CN1CCCCC1)Nc1cccc(Br)c1	1	1.1	5%	10	i	5
Nc1c(C(=O)NCCN2CCOCC2)c2nc3ccccc3nc2n1-c1cccc(F)c1	1.1	5.1*	9%	11	nt	6
Cc1cc(=O)oc2cc3c(cc12)OCCN3	1.1	2.1*	8%	4	nt	11
Cc1ccc(CSc2nc3c(c(=O)[nH]2)C(c2ccncc2)C2=C(CCCC2=O)N3)cc1 (stereo not given)	1	2.4*	5%	4	nt	9
COc1ccc(-n2nc3ccc(NS(C)(=O)=O)cc3n2)cc1Cl	1.2	3.8*	5%	8	nt	1
O=C(Nc1cc(C(F)(F)F)ccc1N1CCOCC1)c1ccc2ccccc2n1	1	1.2	6%	6	i	12
COCC(C)NCc1ccc(C)cc1C (stereo not given)	1.1	1.1	20%	52*	i	1
CC1(C)CC(=O)C(C=NCCN2CCN(CCc3ccccc3)CC2)=C(O)C1	1	1.1	3%	1	i	+
COCCN1Cc2cccc(C(=O)NCc3ccc4c(c3)OCO4)c2C1=O	0.97	1	6%	5	i	13
COc1ccc(-c2ccc(-c3nnc(-c4ccncc4)o3)cc2)cc1	1	2.4*	9%	12	+	15
O=C(CCc1nc(-c2ccccc2F)no1)NCCc1ccccc1Cl	1	1.1	5%	0	i	16
CCn1c(SCC(=O)c2ccccc2)nc2c(c1=O)SC(C)C2 (stereo not given)	1.1	1.2	17%	40*	i	12
CCCn1c(=NC(=O)c2ccncc2)c(C#N)cc2c(=O)n3cccc(C)c3nc21	1.1	3.6*	5%	0	nt	9
CCCSc1nnc(NC(=O)c2sc3nc(-c4cccs4)ccc3c2N)s1	1.2	4.5*	3%	0	nt	5
CN1CCN(Cc2c(O)ccc3c(-c4ccccc4)cc(=O)oc23)CC1	1.1	1.4	2%	3	i	4
N#C/C(=C(/O)COC(=O)Cc1c[nH]c2ccccc12)c1nc2ccccc2[nH]1	1.1	1.1	5%	0	i	12
Cc1cc2c(c(=O)n1C)C(Cc1ccccc1)C(C#N)=C(N)O2 (stereo not given)	1	1.4	3%	4	i	5
O=C(CSc1ccc(-c2nc3ccccc3[nH]2)cn1)N1CCN(C(=O)c2ccco2)CC1	1.1	2.1*	16%	7	nt	24
Cc1ccc2nc(-c3ccc(NC(=O)c4ccco4)cc3)[nH]c2c1	1.1	1.1	3%	0	i	3
CCN1CCN(c2oc(-c3ccc(OC)cc3)nc2C#N)CC1	1.1	3.8*	1%	2	nt	0
CC(C)c1ccc(-c2nnn(Cc3nc4ccccc4s3)n2)cc1	0.96	1.1	4%	0	i	13
